From PubChem BioAssay (NCI) come the findings set out here.

“And” between values parts separate entries of the source, which are not always exact repeats. Equal values may be shown once. About 83,000 compounds went through this panel and 20% of them were active in at least one assay; those are over-represented in the sample as a whole.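 The endpoint reported here, percent growth, reads 100 for growth as untreated, 0 for no net growth and -100 for all cells dead.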 The source made the active and inactive calls. How the source made its calls: active means growth percent below 10; inactive means the rest.

Test in all cases: NCI-60 one-dose screen, 48 h (100 = growth as untreated, 0 = no growth, -100 = all killed)
What all share (details): 10 µM unless noted

The test system of assay [1] is DU-145 prostate.
Assay [2] concerns K-562 leukemia.
The subject of assay [3] is MALME-3M melanoma.
Assay [4] concerns MDA-MB-231 breast.
Assay [5] concerns RXF 393 renal.
Assay [6] relates to SF-268 CNS.
In assay [7] the test system is SF-295 CNS.
For assay [8], the system named is SF-539 CNS.
Assay [9] concerns UACC-257 melanoma.
For assay [10], the system named is M14 melanoma.

With `C=C[Se]CC(=O)/C=C/c1ccccc1`, the growth in [1] was 87.5% (inactive); in assay [2] it was 93.9% (inactive); in [3], 97.5% (inactive); in assay [4] it was 94.3% (inactive); in [5], 114% (inactive); in assay [6], 94.8% (inactive). In addition, the growth in [7] is 3.93% (active); in assay [8], 95.2% (inactive); in [9], 92.7% (inactive); in [10], 73.5% (inactive).
Turning to `CC1(C)C2CCC1(CS(=O)(=O)O)C(=O)C2` (stereo not given), the growth in [1] is 109% (inactive) and 125% (inactive); in assay [2], 99.8% (inactive) and 123% (inactive); in assay [3], 85.1% (inactive) and 105% (inactive); in assay [4] it was 94.9% (inactive) and 108% (inactive); in [5] it was 137% (inactive) and 123% (inactive); in assay [6] it was 107% (inactive) and 105% (inactive). In addition, the growth in assay [7] was 101% (inactive) and 100% (inactive); in assay [8], 91% (inactive) and 112% (inactive); in [9], 99.5% (inactive) and 96.6% (inactive); in assay [10], 98% (inactive) and 105% (inactive).
For the molecule `N#CC(N)c1ccccc1` (stereo not given), the growth in assay [1] is 106% (inactive); in assay [2] it was 116% (inactive); in [3], 98.9% (inactive); in assay [4] it was 108% (inactive); in assay [5], 112% (inactive); in assay [6], 102% (inactive). For the same molecule, the growth was 102% (inactive) in assay [7], 103% (inactive) in assay [8], 101% (inactive) in assay [9] and 99.8% (inactive) in [10].
`Oc1cc(Cl)ccc1Oc1ccc(Cl)cc1Cl`: the growth was 14.5% (inactive) in assay [1]; 11% (inactive) in assay [2]; 5.91% (active) in assay [3]; 8.82% (active) in assay [4]; -9.98% (active) in assay [5]; 21.5% (inactive) in assay [6]. For the same molecule, the growth in assay [7] was 7.37% (active); in [8], 14.7% (inactive); in assay [9], 21.4% (inactive); in assay [10], 22.1% (inactive).
As to `CC12CCC3C4CCC(=O)C=C4CCC3C1CC1CC(=O)OC12` (stereo not given), the growth is 112% (inactive) in assay [1]; 95.5% (inactive) in assay [2]; 103% (inactive) in [3]; 97.6% (inactive) in assay [4]; 110% (inactive) in assay [5]; 98% (inactive) in [6]. The growth in assay [7] was 103% (inactive); in assay [8] it was 101% (inactive); in assay [9], 80.7% (inactive); in assay [10] it was 104% (inactive).
`O=C(NC(Cl)=C(Cl)Cl)P(=O)(c1ccccc1)c1ccccc1`: the growth was 118% (inactive) in [1]; 121% (inactive) in assay [2]; 104% (inactive) in assay [3]; 98.9% (inactive) in assay [4]; 100% (inactive) in assay [5]; 110% (inactive) in assay [6]. The growth is 72.9% (inactive) in assay [7], 106% (inactive) in [8], 110% (inactive) in assay [9] and 111% (inactive) in assay [10].
In the case of `COc1ccc2c(c1)c(-c1nc(-c3cn(C)c4ncccc34)cs1)cn2CCCCN1CCOCC1`, the growth in assay [1] is 46.8% (inactive); in assay [2], -41% (active); in assay [3], -59.5% (active); in [4], 5.75% (active); in [5], 0.734% (active); in assay [6], 52.8% (inactive). Moreover, the growth in assay [7] is -48.5% (active); in assay [8], 30.8% (inactive); in assay [9], 63.5% (inactive); in assay [10] it was -66.9% (active).
For `CC(=O)Nc1nc2c(s1)C1=CC[C@H]3[C@@H]4CC[C@H](OC(C)=O)[C@@]4(C)CC[C@@H]3[C@@]1(C)CC2`, the growth in assay [1] was 72.1% (inactive); in [2], 35.1% (inactive); in [3] it was 66.5% (inactive); in assay [4], 80.3% (inactive); in assay [5] it was 7.7% (active); in assay [6], 58.4% (inactive). The growth in [7] was 29.4% (inactive); in assay [8] it was 14% (inactive); in assay [9] it was 79.2% (inactive); in assay [10] it was 39.7% (inactive).
Consider `CC[PH+](CC)CC.O=COC1OC([S-])C(OC=O)C(OC=O)C1OC=O.[Au+]` (stereo not given), for which the growth is -43.7% (active) in [1]; -6.71% (active) in [2]; -92.1% (active) in [3]; -76.3% (active) in assay [4]; -91% (active) in [5]; -78.5% (active) in assay [6]. Besides, the growth in assay [7] is -16.3% (active); in [8] it was -99.2% (active); in assay [9], -83.6% (active); in assay [10], -63.1% (active).
With `ClC1OC(Cl)(Cl)C(Cl)(Cl)OC1(Cl)Cl` (stereo not given), the growth was 114% (inactive) in assay [1]; 98.1% (inactive) in [2]; 97.5% (inactive) in [3]; 105% (inactive) in [4]; 110% (inactive) in assay [5]; 108% (inactive) in [6]. Moreover, the growth was 109% (inactive) in [7], 91% (inactive) in [8], 99.5% (inactive) in assay [9] and 98.1% (inactive) in assay [10].
On to `CC/C(=C(\c1ccc(OCCN2CCOCC2)cc1)c1ccc(OC(=O)Cc2ccccc2)cc1)c1ccc(Cl)cc1`, for which the growth in assay [1] was 101% (inactive); in assay [2], 82.4% (inactive); in [3], 95.1% (inactive); in [4], 109% (inactive); in assay [5], 114% (inactive); in assay [6], 94.1% (inactive). Besides, the growth was 99.4% (inactive) in [7], 105% (inactive) in assay [8], 107% (inactive) in [9] and 102% (inactive) in [10].
For `C=C1C(=O)OC2CC3(C)OC3C3OC3C3=CC(OC3=O)C12` (stereo not given), the growth in assay [1] is 109% (inactive) and 111% (inactive); in assay [2], -0.414% (active) and 6.29% (active); in [3] it was -53.4% (active) and -59.2% (active); in assay [4] it was 104% (inactive) and 107% (inactive); in assay [5] it was 8.42% (active) and 68.4% (inactive); in [6], 99.2% (inactive) and 109% (inactive). Moreover, the growth in assay [7] was 103% (inactive) and 97.9% (inactive); in [8] it was 101% (inactive) and 96.3% (inactive); in assay [9], 53.6% (inactive) and 82.2% (inactive); in assay [10] it was 88.3% (inactive) and 91.9% (inactive).
